# This is part of a sample that, as a whole, favours compounds with a hit. Of some 83,000 tested, about 20% had one in any assay.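 Method: cells in 96-well plates; compound added at one concentration; 48 h incubation; percent growth measured; values under 10 scored active.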 Unmarked numbers belong to inactive results. Activity calls are given as the source filed them.
# Test system: SF-539 CNS
# Test: NCI-60 one-dose screen, 48 h (100 = growth as untreated, 0 = no growth, -100 = all killed)
# Conditions: 10 µM unless noted
row,Structure (SMILES),growth
1,C=CC(=O)Nc1cccc(-c2nc(SC)nc(NCc3ccccc3)c2C#N)c1,67.7%
2,COC(=O)c1ccc2oc(NC(=O)c3ccc(Nc4ccc([N+](=O)[O-])cc4C)c([N+](=O)[O-])c3)nc2c1,96.1%
3,COc1cc(/C=C/c2cc(/C=C/c3ccc(O)c(OC)c3)n(-c3c(Cl)cccc3Cl)c(=O)n2)ccc1O,3.35% (active)
4,CSc1nc(Nc2cccc(NC(=O)CCl)c2)c(C#N)c(-c2cccc([N+](=O)[O-])c2)n1,73.3%
5,CC(C)(C)N1CCC1CN (centres undefined),91.8%
6,Cc1ccc(NC(=O)/C=C/c2ccccc2)c(C(N)=O)c1,0.356% (active)
7,COc1ccc(-n2nc(C)c3c(Nc4ccc(NC(=O)Nc5cccc(C(F)(F)F)c5)cc4)ncnc32)cc1,2.75% (active)
8,O=C1OCC2=C1C(c1ccncc1)c1cc3c(cc1N2CCO)OCO3 (centres undefined),101%
9,C#Cc1cccc(NC(=O)c2ccccc2NC(=O)C=C)c1,92% [8.25 µM]
10,CCOc1cc2ncc(C#N)c(Nc3ccc(F)c(Cl)c3)c2cc1NC(=O)CC1CCSS1 (centres undefined),-12.6% (active)
11,CN(Cc1cc(Cl)cc(Cl)c1O)Cc1cc(Cl)cc(Cl)c1O,81.9%
12,CC(=O)O[C@H]1[C@@H]2OC(=O)C(CSc3ccccc3)[C@@H]2C[C@H]2O[C@]2(C)CC/C=C(\C)CCC[C@@H]1C (some centres undefined),57%
13,COc1ccc(/C=N/C2=C(C#N)C(c3ccc(N(C)C)cc3)c3ccc4ccccc4c3O2)cc1 (centres undefined),51.8%
14,C[n+]1ccccc1/C=C/c1ccc2cccc(O)c2n1,109%
